The values that follow come from PubChem BioAssay AID624330 (Southern Research Specialized Biocontainment Screening …, 2012).

About 2,100 (0.62%) of roughly 340,000 compounds were called active.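 The calls were made as follows: active = first-screen hits whose inhibition reached a set limit at any dose in the follow-up dose series; inconclusive = inhibition above the set first-screen limit but never retested; inactive = the rest.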 Only a sample is shown. Measured potencies and affinities stand elsewhere.

Rac GTPase-activating protein 1 (Homo sapiens), sequence (Q9H0H5 whole entry, looked up): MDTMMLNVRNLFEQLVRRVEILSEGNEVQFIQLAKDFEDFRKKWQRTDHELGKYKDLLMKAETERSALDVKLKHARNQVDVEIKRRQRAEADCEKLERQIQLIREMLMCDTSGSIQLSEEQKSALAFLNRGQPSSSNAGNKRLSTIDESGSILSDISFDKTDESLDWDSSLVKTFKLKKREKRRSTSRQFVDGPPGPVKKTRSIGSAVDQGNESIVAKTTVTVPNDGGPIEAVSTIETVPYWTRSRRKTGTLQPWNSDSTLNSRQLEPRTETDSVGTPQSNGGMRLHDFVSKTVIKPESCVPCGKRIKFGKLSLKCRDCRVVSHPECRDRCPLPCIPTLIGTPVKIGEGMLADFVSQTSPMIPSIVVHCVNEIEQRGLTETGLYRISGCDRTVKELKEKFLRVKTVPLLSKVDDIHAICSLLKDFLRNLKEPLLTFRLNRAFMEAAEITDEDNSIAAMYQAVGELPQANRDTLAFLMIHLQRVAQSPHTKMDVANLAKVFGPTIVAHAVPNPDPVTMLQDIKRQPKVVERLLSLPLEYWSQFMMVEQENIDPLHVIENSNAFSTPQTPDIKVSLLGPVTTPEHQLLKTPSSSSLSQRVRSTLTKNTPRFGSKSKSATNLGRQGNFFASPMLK

The test has as its target Rac GTPase-activating protein 1 (Homo sapiens) (UniProt Q9H0H5). Put plainly: MgcRacGAP GTPase-activating activity inhibitors, confirmation, biochemical, ADP Hunter fluorescence, primary and confirmatory (AID 624330).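 Also: fluorescence reports GDP produced by GAP-driven GTP hydrolysis.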 To be noted: MgcRacGAP-stimulated Rac1 GTP hydrolysis, at 30 µM, hits give high values, GST-tagged Rac1 F28L mutant substrate.
Usually inhibition stands for the change of the read-out against control, counted positive when it falls. For the compound `Cc1ccc(C2=CSC3=NCCN23)cc1`, the inhibition is 11.6% (inactive).
The result for `CC1=CC(C)(C)N(C(=O)CNC2CCCCC2)c2cc(C)ccc21` reads 30.1% (inactive); that for `CC1=CC(C)(C)N(C(=O)CCl)c2cc(C)ccc21`, 2.46% (inactive); that for `CCOc1ccccc1C(C(=O)NC1CCCC1)N(C(=O)c1csnn1)C1CC1` (stereo not given), 6.21% (inactive).
The result for `CC(c1nnc(SCC(=O)NC(=O)NCc2ccco2)n1-c1ccc(Cl)cc1)N(C)C` (stereo not given) reads 4.03% (inactive).
Consider `CCC(=Cc1ccccc1O)c1ccncc1`, for which the inhibition is 2.41% (inactive).
The result for `CC/C(=C\c1ccc(Cl)cc1)c1ccncc1` reads 5.22% (inactive).
Then `CCOC(=O)C(NC(C)=O)C(=O)Nc1ccc(C(C)(C)C)cc1` (stereo not given), with 15.1% (inactive).
Then `C[C@H](CO)N1C[C@H](C)[C@@H](CN(C)S(=O)(=O)c2ccc(F)cc2)Oc2ccc(NC(=O)NC3CCCCC3)cc2C1=O`, with 6.3% (inactive); and `CC(C)(Oc1ccc(Cl)cc1)C(=O)N(Cc1ccccc1)c1ccccn1`, with 1.14% (inactive); and `Cc1ccc2sc(NNC(=O)c3cc(=O)c4ccccc4o3)nc2c1C`, with 24.2% (inactive).
As to `Cc1cc(C)c2nc(NNC(=O)c3cc(=O)c4ccccc4o3)sc2c1`, the inhibition was 10.6% (inactive).
With `Cc1ccc(C)c(OCCCCN2CCNCC2)c1C`, the inhibition is 4.36% (inactive).
As to `Cc1cc(C)c(OCCCCN2CCNCC2)c(C)c1`, the inhibition was 8.89% (inactive).
Then `Clc1ccc(OCCCN2CCCC2)cc1Cl`, with -13.7% (inactive).
Then `Cc1ccc(C(C)C)c(OCCCCCN2CCOCC2)c1`, with 7.81% (inactive); and `Cc1ccc(C)c(OCCCN2CCNCC2)c1`, with 7.95% (inactive); and `Cc1cc(OCCCN2CCCC2)ccc1Cl`, with 7.71% (inactive).
In the case of `Cc1ccc(C)c(OCCCN2CCCC2)c1`, the inhibition is 19.9% (inactive).
The result for `Cc1ccc(OCCCCN2CCCCC2)c(Br)c1` reads 6.79% (inactive); that for `Cc1cc(C)n2c(SCC(=O)Nc3ccccc3C#N)nnc2n1`, 2.29% (inactive).
The result for `COc1ccc(CCN2CCCn3c2nc2c3c(=O)[nH]c(=O)n2C)cc1OC` reads 6.67% (inactive); that for `CCC1(NC(C)=O)CC2CC1CC2NC(C)=O` (stereo not given), 1.95% (inactive).
The result for `CCCC(C)NC(=O)COC(=O)c1ccccc1SCC(=O)NC(C)CCC` (stereo not given) reads 2.85% (inactive).
`Cc1ccc(P(=O)(O)c2ccc(C)cc2)cc1`: the inhibition is 8.6% (inactive).
The result for `Cc1ccc(OCCCCN2CCCCC2)c(C)c1` reads 2.28% (inactive); that for `Cc1ccccc1OCCCN1CCCC1`, 26.5% (inactive).
Then `Cc1ccc(OCCN2CCCCCC2)c(C)c1`, with 10.9% (inactive); and `Cc1ccccc1OCCOCCN1CCCCCC1`, with -5.57% (inactive).
For the compound `CC1CCCN(C(=O)C2CCN(Cc3ccc4c(c3)OCO4)CC2)C1` (stereo not given), the inhibition was 5.33% (inactive).
